RECQ1 inh-1 = RECQ1 (human) helicase inhibition | P46063 | actives 0.54% (n = 240,000) | RECQ1 DNA unwinding, red fluorescence kinetic read | Potency, µM (titrated, usually from 57.3 µM), for the others: at the top dose activity, negative = inhibition, most hits filed as inhibitors;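 note: plate controls were vehicle for no effect and no enzyme for full effect; nearly all actives have a fitted effect of over 30% in size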
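50 nM RECQ1T1 preincubated 15 min with compound in Tris pH 8.0 buffer with MgCl2, DTT, Tween-20 and 2.5 ug/ml poly(dI-dC); started with 200 nM TAMRA/BHQ-2 forked duplex and 2 mM ATP. Unwinding read as fluorescence (525/598 nm), two reads 2 h apart.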
BLM inh = inhibitors of human Bloom syndrome helicase BLM; P54132; recombinant BLM DNA unwinding, fluorescence dequenching; Potency, µM (doses to about 56.1 µM), inactives show top-dose activity change, negative = inhibition, usual class: inhibitors; actives 0.2% (n = 350,000); AID 2528;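 note: plate controls were vehicle for no effect and no enzyme for full effect; nearly all actives have a fitted effect of over 35% in size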
Target sequence (P54132 whole entry, looked up): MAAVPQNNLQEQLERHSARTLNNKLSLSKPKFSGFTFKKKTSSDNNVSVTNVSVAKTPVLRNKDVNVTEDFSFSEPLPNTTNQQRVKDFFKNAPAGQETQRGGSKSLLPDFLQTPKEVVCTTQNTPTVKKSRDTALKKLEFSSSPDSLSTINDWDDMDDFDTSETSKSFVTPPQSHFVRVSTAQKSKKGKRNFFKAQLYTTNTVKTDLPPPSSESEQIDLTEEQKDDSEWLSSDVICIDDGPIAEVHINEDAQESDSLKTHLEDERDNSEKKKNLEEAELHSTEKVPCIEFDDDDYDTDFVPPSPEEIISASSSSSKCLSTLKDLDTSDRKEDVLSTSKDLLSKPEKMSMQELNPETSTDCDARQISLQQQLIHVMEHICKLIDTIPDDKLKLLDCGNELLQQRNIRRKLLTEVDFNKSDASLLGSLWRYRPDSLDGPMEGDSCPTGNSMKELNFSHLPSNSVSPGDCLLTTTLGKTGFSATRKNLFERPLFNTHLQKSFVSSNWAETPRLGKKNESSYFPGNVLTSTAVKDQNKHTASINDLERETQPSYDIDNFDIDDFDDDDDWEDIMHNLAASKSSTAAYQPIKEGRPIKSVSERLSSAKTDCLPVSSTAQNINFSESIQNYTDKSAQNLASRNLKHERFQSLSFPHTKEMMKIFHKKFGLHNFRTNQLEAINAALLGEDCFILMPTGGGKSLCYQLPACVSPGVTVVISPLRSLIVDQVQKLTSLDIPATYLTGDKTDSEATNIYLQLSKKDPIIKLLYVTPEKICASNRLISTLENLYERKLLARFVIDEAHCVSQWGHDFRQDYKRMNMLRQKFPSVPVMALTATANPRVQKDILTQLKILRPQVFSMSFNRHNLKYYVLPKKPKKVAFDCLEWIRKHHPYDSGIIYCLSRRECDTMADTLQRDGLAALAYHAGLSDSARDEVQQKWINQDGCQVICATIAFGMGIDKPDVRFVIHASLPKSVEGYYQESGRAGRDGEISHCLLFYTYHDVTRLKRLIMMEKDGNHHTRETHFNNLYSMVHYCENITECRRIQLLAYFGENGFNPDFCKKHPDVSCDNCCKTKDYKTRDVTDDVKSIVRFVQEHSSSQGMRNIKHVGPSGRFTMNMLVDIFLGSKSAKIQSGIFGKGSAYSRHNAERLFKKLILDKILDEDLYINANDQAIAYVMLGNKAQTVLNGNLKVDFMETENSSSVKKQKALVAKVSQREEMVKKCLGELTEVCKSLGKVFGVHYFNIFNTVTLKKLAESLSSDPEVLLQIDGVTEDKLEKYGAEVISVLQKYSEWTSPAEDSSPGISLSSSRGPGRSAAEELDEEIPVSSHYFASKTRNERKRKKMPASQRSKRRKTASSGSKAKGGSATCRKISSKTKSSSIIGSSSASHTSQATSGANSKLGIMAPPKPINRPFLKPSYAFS
TR SRC2 fluor cs = Texas Red fluorescence interference in TRb-SRC2 counter-screen; Potency, µM (series often up to 106 µM), inactives show top-dose fluorescence change, negative = quenching; actives 0.29% (n = 280,000); TRb/SRC2 Texas Red total fluorescence interference; AID 1479; active = well fitted curve in either direction with a large enough effect; inconclusive = small, poorly fitted or top-dose-only effect
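Flags fluorescent or light-absorbing compounds by total fluorescence, S + 2P, at 555 nm excitation and 632 nm emission. Mixture: 20 nM Texas Red SRC2 peptide, 0.6 uM human TRb LBD, 1 uM T3, 5% DMSO; compound exposure 5 h at ambient temperature.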
TRb-SRC2 inh = TRbeta-SRC2 interaction inhibition | Potency, µM (doses to about 106 µM), for the others: top-dose activity change, negative = inhibition, usual class: inhibitors | AID 1469 | TRbeta-SRC2 peptide binding, fluorescence polarization; receptor liganded with 1 µM T3 | actives 0.065% (n = 280,000) | P10828;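 note: plate controls were bound peptide for no effect and peptide without receptor for full effect; nearly all actives have a fitted effect of over 50% in size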
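Binding of a 20-amino-acid Texas Red SRC2 peptide (20 nM) to TRb ligand-binding domain (0.6 uM) with agonist T3 at 1 uM was followed by fluorescence polarization after a 5 hr room-temperature incubation.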
RECQ1 conf = confirmation of human RECQ1 helicase inhibitors; shares compounds with RECQ1 inh-1; Potency, µM (doses to about 229 µM), for the others: top-dose activity change, negative = inhibition, hits mostly inhibitors; actives 28% (n = 610); AID 2708; RECQ1 helicase DNA unwinding, fluorescence; note: nearly all actives have a fitted effect of over 45% in size
ADP FP counter = counter-screen for RECQ1 inhibitors: ADP displacement. shares compounds with RECQ1 inh-1. ADP fluorescence polarization displacement counterscreen. Potency, µM (highest dose often 228 µM), without a hit: top-dose activity change, negative = inhibition, hits mostly inhibitors. actives 27% (n = 530). AID 2711; note: nearly all actives have a fitted effect of over 45% in size
RECQ1 inh-2 = blocks human RECQ1 DNA unwinding; Potency, µM (titrated, usually from 119 µM), for inactives: top-dose activity, negative = inhibition, most hits filed as inhibitors; actives 15% (n = 1,100); recombinant RECQ1 DNA unwinding, red fluorescence; AID 504841; shares compounds with RECQ1 inh-1; note: nearly all actives have a fitted effect of over 50% in size
Numbers without * were called inactive; [ ] = remark or other dose. Shown are actives, neighbours in structure and some others; about 0.64% of the full set was active somewhere. Unless noted, calls come from the whole dose curve; as a rule, active = well fitted curve in the direction sought with a large enough effect; inconclusive = small, poorly fitted or top-dose-only effect, or another doubt; inactive = no such curve, though single readings can be large; an effect the other way counts as inactive or inconclusive. Unless noted, % is set by controls: 0 for no effect and ±100 for the full control effect; potency is the fitted concentration of half-maximal effect.

`O=C(CSC1CC(=O)N(CC(c2ccccc2)c2ccccc2)C1=O)Nc1ccc(Cl)cc1` (centres undefined) gave RECQ1 inh-1 inconclusive, BLM inh -12.9%, TR SRC2 fluor cs 1.8%, TRb-SRC2 inh -0.2% and RECQ1 inh-2 inconclusive.
`CCOc1ccccc1-c1nnc2n1N=C(c1ccc(OC)c(OC)c1)CS2` gave RECQ1 inh-1 -6.8%, BLM inh 1.1%, TR SRC2 fluor cs -7.2%, TRb-SRC2 inh -8.3% and RECQ1 conf 6.8%[69.1 µM].
Screening COc1cc2ccccc2cc1C(=O)Nc1ccc2oc(-c3ccc(Cl)cc3)nc2c1 returned BLM inh -13.4%, TR SRC2 fluor cs 3.5% and TRb-SRC2 inh -1.5%.
`Cc1ccc(-c2cc3ncc(C(=O)c4cc([N+](=O)[O-])ccc4O)cn3n2)cc1` gave BLM inh -7.2%, TR SRC2 fluor cs 2.8% and TRb-SRC2 inh -3.5%.
Screening CC(=O)Nc1ccc2c(c1)C(C)(C)C(C)N2C (centres undefined) returned RECQ1 inh-1 35.5µM*, BLM inh -7.6%, TR SRC2 fluor cs 39.8µM*[fluorescent], TRb-SRC2 inh inconclusive and RECQ1 inh-2 79.4µM*.
CCOC(=O)c1ccc(N2C(=O)c3[nH]nc(-c4ccc(C)cc4)c3C2c2ccc(O)c(OCC)c2)cc1 (centres undefined) was read as BLM inh -8.9%, TR SRC2 fluor cs 0.7% and TRb-SRC2 inh -6.2%.
Screening Cc1ccc(-c2nn(-c3cccc(F)c3)cc2CN2CCN(c3ccccn3)CC2)o1 returned RECQ1 inh-1 inconclusive, BLM inh -20.3%, TR SRC2 fluor cs -0.3%, TRb-SRC2 inh 3.7% and RECQ1 inh-2 inconclusive.
Screening N=C1/C(=C/c2coc3ccccc3c2=O)C(=O)N=C2SC(c3ccco3)=NN12 returned RECQ1 inh-1 28.2µM*, BLM inh inconclusive, TR SRC2 fluor cs inconclusive, TRb-SRC2 inh inconclusive and RECQ1 inh-2 50.1µM*.
For CCC(=O)N(C)/C=C1\Sc2ccccc2C1=O the results were RECQ1 inh-1 -4.1%, BLM inh -0.2%, TR SRC2 fluor cs -6.0% and TRb-SRC2 inh -0.8%.
`Cc1nc2cc(NC(=O)N3CCN(c4ccccn4)CC3)ccc2o1` gave RECQ1 inh-1 -6.0%, BLM inh 2.2%, TR SRC2 fluor cs -0.4% and TRb-SRC2 inh -0.2%.
Screening COC(=O)C1=C(C)N2C(=O)CSC2=NC1c1ccc2c(c1)OCO2 (centres undefined) returned RECQ1 inh-1 inconclusive, BLM inh -6.0%, TR SRC2 fluor cs inconclusive, TRb-SRC2 inh inconclusive and RECQ1 inh-2 -16.4%.
`COC(=O)C1(C(=O)OC)C/C=C\Cc2ccccc2[C@@H]1C[N+](=O)[O-]` gave RECQ1 inh-1 inactive, BLM inh 3.0%, TR SRC2 fluor cs -1.7% and TRb-SRC2 inh 1.5%.
For CCOc1ccccc1NC(=O)Cn1ncc2c([nH]c3ccccc32)c1=O the results were BLM inh 1.5%, TR SRC2 fluor cs 9.2% and TRb-SRC2 inh 8.9%.
`O=C(O)CCCN1C(=O)/C(=C/C=C/c2ccco2)SC1=S` gave RECQ1 inh-1 -4.9%, BLM inh 7.6%, TR SRC2 fluor cs -0.5% and TRb-SRC2 inh -7.4%.
For COc1cccc(-n2c(=O)c3sc4ccccc4c3n(CC(=O)NC3CCCCC3)c2=O)c1 the results were BLM inh -5.1%, TR SRC2 fluor cs -0.4% and TRb-SRC2 inh -6.9%.
Cc1ccc(NC(=O)CN2C(=O)C(c3ccc(F)cc3)=NC2(C)C)c(C)c1 was read as BLM inh -0.3%, TR SRC2 fluor cs -2.6% and TRb-SRC2 inh 0.2%.
COc1ccccc1-n1c(SCC(=O)Nc2cccc3ccccc23)nc(O)cc1=O was read as RECQ1 inh-1 inconclusive, BLM inh -17.9%, TR SRC2 fluor cs -3.9%, TRb-SRC2 inh -1.5% and RECQ1 inh-2 -11.8%.
`O=C(N/N=C/c1cccc(NC(=O)c2ccc(Cl)cc2)c1)c1ccc(O)cc1` gave RECQ1 inh-1 17.8µM*, BLM inh -0.6%, TR SRC2 fluor cs -8.9%, TRb-SRC2 inh 8.6%, RECQ1 conf 112µM* and ADP FP counter 19.3%[91.9 µM].
Cc1ccc(C)n1-c1sccc1C(=O)O was read as RECQ1 inh-1 20µM*, BLM inh -17.0%, TR SRC2 fluor cs -21.5%, TRb-SRC2 inh 0.9% and RECQ1 conf -75.8%[114 µM].
Cc1ccc(-c2c(C3C4C=CCC(C)C4C(=O)N3Cc3ccccc3)ccc3ccccc23)cc1 (centres undefined) was read as RECQ1 inh-1 -6.3%, BLM inh -9.2%, TR SRC2 fluor cs 0.0% and TRb-SRC2 inh 2.6%.
`COc1ccc(-n2c(O)c(/C=N/NS(=O)(=O)c3ccc(C)cc3)c3ccccc3c2=O)cc1OC` gave RECQ1 inh-1 10µM*, BLM inh -4.0%, TR SRC2 fluor cs 14.8%, TRb-SRC2 inh 14.3% and RECQ1 inh-2 inconclusive.
`COc1ccc(-c2c3c(=O)n(C)c(=O)n(C)c3c3c(-c4ccc(C)cc4)nc4ccccc4n23)cc1` gave BLM inh -2.7%, TR SRC2 fluor cs 3.3% and TRb-SRC2 inh 1.4%.
Screening Cc1ccc(-n2ncc(C(=O)NCc3ccccc3)c2C2CCN(C(=O)OC(C)(C)C)CC2)cc1 returned BLM inh -11.1%, TR SRC2 fluor cs -3.8% and TRb-SRC2 inh 3.9%.
For CC(=O)N1CCCc2cc(S(=O)(=O)N3CCC(C(=O)N(Cc4ccccc4)C(C)C)CC3)ccc21 the results were BLM inh -1.4%, TR SRC2 fluor cs -1.4% and TRb-SRC2 inh 2.4%.
Screening Cc1csc(NC(=O)c2cc(C)nc3ccccc23)n1 returned RECQ1 inh-1 inactive, BLM inh -3.9%, TR SRC2 fluor cs -2.6% and TRb-SRC2 inh -12.8%.
`Cc1cc(C)cc(NC(=O)CCc2nnc3n(CC(C)C)c(=O)c4ccccc4n23)c1` gave BLM inh -9.9%, TR SRC2 fluor cs 0.3% and TRb-SRC2 inh -5.7%.
`Cc1cc(C)cc(S(=O)(=O)c2cn(C)c3cc(N4CCN(C)CC4)c(F)cc3c2=O)c1` gave BLM inh -1.4%.

Assay outcomes as filed in PubChem.
